The sample as a whole holds a higher share of hits than the screen did.
Dicer processing = human Dicer pre-microRNA cleavage inhibition. z-score at 25 µM. cat-ELCCA pre-miR-21 Dicer processing, chemiluminescence; hits give high values. hit rate 6% among 47,000; in the data active = z-score above about 3, passing the limit was not always enough;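 note: plate controls were vehicle for no effect and no enzyme for full effect; higher signal means more uncleaved substrate so more Dicer inhibition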
Numbers without * were called inactive.

SMILES	Dicer processing
Cc1cccc(NCN2C(=O)c3ccccc3C2=O)c1C	5.1
O=C(NCc1ccncc1)c1cc2n(n1)C(C(F)(F)F)CC(c1ccco1)N2 (centres undefined)	0.35
O=c1[nH]c2sc(-c3ccccc3)cc2c(=O)n1-c1cccc(Cl)c1	4.38*
CC(=O)N(c1ccc(C(F)(F)F)cc1)S(=O)(=O)c1ccc(N2C(=O)CCC2=O)cc1	-0.03
O=C1CC(c2ccsc2)c2c(n[nH]c2-c2ccc(Cl)cc2)N1 (centres undefined)	2.51
CC(C)Cc1ccc(C(C)C(=O)O/N=C(\N)c2ccc(Cl)cc2)cc1 (centres undefined)	-0.69
CCOC(=O)c1cnc2c(-c3ccccc3)c(C(F)(F)F)sc2c1OCC	-0.56
CC(CCC(C)OC(=O)c1ccccc1C(=O)O)OC(=O)c1ccccc1C(=O)O (centres undefined)	0.19
CCCCCC#CC(=O)Nc1nc2cc(C)c(C)cc2[nH]1	0.16
CC(C)c1ccc(C2C3CCc4ccccc4C3=NN2CCO)cc1 (centres undefined)	3.09*
Cn1c(SCc2nc(-c3ccccc3)no2)nnc1-c1ccco1	0.3
COC(=O)c1sc(N2C(=O)c3oc4ccc(C)cc4c(=O)c3C2c2cccc(O)c2)nc1C (centres undefined)	1.33
CC1=C(C(=O)OC2CCCC2)C(c2ccc(C)cc2)C2=C(CCCC2=O)N1 (centres undefined)	2.94
CCCS/C(Nc1ccccc1Cl)=C(/C#N)S(=O)(=O)c1ccc(Cl)cc1	-0.81
Cc1cc(S(=O)(=O)Nc2cccnc2)c(C)cc1Cl	-0.28
CC1=C(C)CC2C(=O)N(c3ccc(N(C)C)cc3)C(=O)C2C1 (centres undefined)	0.61
COc1ccc(-c2nc3ccccc3c(=O)o2)cc1OC	1.28
COc1c2c(nc3ccccc13)OC(C(C)(O)COC(C)=O)C2 (centres undefined)	-1.16
Cn1c2ccccc2n2c3ccccc3c(=S)c(C#N)c12	-0.71
COc1ccc(-c2cc3nccc(-c4cc(Cl)ccc4O)n3n2)cc1	5.19
COC(=O)CSc1nc(N)nc(C)c1Cl	2.69
Cn1cnnc1SCC(=O)Nc1nc2ccccc2s1	2.82
O=C(NCc1ccco1)c1cnn2c1NC(c1ccc(Br)cc1)CC2C(F)(F)F (centres undefined)	4.97*
COC(=O)c1cc(O)c(C(=O)OC)s1	-1.01
O=C(Nc1ccc(Cl)cc1)ON=C1CC2CCCC(C1)N2Cc1ccccc1	-1.52
SMILES	Dicer processing
Cc1cc(C)nc(NC(=O)CSc2nn(C)c(=S)s2)n1	0.46
O=C(NC(=O)C1CCCCC1)c1ccccc1O	-1.77
COC(=O)c1ccc(Br)cc1	0.38
COCCCNC(=O)Cn1cc(C(=O)c2cccs2)c2ccccc21	0.86
Cc1sc2c(c1C)C(=O)/C(=C\Nc1ccccc1Cl)S(=O)(=O)N2C	4.78*
COc1ccc([N+](=O)[O-])c(OC)c1C(=O)NCC1CC1	4.9*
Cn1cnc(S(=O)(=O)Oc2ccccc2N2CCCCC2)c1	0.75
COC(=O)c1c(C)oc2ccc(OC(C)C(=O)O)cc12 (centres undefined)	-0.16
CC(c1ccccc1)n1c(SCC(=O)c2ccc(F)cc2)n[nH]c1=O (centres undefined)	0.42
COC(=O)CC1=NN(c2nc3ccccc3[nH]2)C(=O)C1	5.31*
Cn1c2ccccc2n2nc(CCC(=O)O)c(=O)nc12	2.09
CCCCN(C(C)C)S(=O)(=O)c1ccc(C)cc1	-0.26
COc1ccc(C2Nc3ccc(C)cc3-c3cc(C)nn32)cc1 (centres undefined)	-1.01
C=C1c2cc(C)c(C)cc2NC(=O)N1c1ccccc1	2.85
CCOc1cc(C2C(C(=O)OC(C)C)=C(C)NC3=C2C(=O)CC(C)(C)C3)cc(Br)c1O (centres undefined)	1.55
Cc1ccn2cc(CSc3ccccc3N)nc2c1	-0.35
CC(=O)/C(N=Nc1ccc2c(c1)OCO2)=C(\C)O	1.32
Cc1cc(N=CNOC(=O)c2nn(-c3ccccc3)nc2C)no1	-0.95
NCCCC(=O)N1c2ccccc2Sc2ccccc21	5.45*
CC(C)NS(=O)(=O)c1ccc(N2C(=O)CC3(CCCC3)C2=O)c(Cl)c1	-0.93
CCCCOC(=O)C1=C(C)NC2=C(C(=O)CC(C)(C)C2)C1c1ccc(OC)c(OC)c1 (centres undefined)	0.33
Fc1ccc(Cc2cn3cc(-c4ccccc4)nc3s2)cc1	0.05
O=C(c1cnn2c1NC(c1ccc(Br)cc1)CC2C(F)(F)F)N1CCCCC1 (centres undefined)	3.31*
Cn1c(NCCCO)nc2c(c1=O)C1(CCCCC1)Cc1ccccc1-2	0.39
COc1ccc(NC(=O)c2cnn3c2NC(c2ccco2)CC3C(F)(F)F)cc1OC (centres undefined)	4.56*
SMILES	Dicer processing
CC(C)(C)C(=O)Oc1ccc(S(=O)(=O)Nc2ccccc2C(=O)NCC(=O)O)cc1	-0.58
O=C(Nc1nccs1)c1cc2ccccc2o1	-3.46
Clc1ccc(Nc2nc(-c3ccncc3)nc3ccccc23)cc1	3.97*
Cc1ccc(S(=O)(=O)Nc2cc(Cl)c(O)cc2C)cc1	4.28*
Cc1ccc(C2CC(C(F)(F)F)n3ncc(C(=O)N(C)C4CCCCC4)c3N2)cc1 (centres undefined)	-0.05
CC(C)c1ccc(NC(=S)Sc2ccc(F)cc2F)cc1	-1.27
CNC(=O)OC(C)(C)C#Cc1cncnc1	-1.42
Nc1nc(Nc2ccc(Cl)cc2)n[nH]1	5.37*
COc1cc(-c2nn3cc(-c4ccccc4)nc3s2)cc(OC)c1OC	2.04
N#Cc1cnc(Nc2ccc(F)cc2)nc1N	0.74
NC(=O)CSc1nnc2ccccn12	0.34
CSc1ccccc1N1CC(C(=O)O)CC1=O (centres undefined)	-1.59
C=CCn1c(SCC(C)=O)nnc1-c1oc2nc(-c3ccccc3)cc(-c3ccco3)c2c1N	-2.36
COc1ccc(/C(C)=N/OC(=O)c2ccc(Cl)cc2)cc1CSc1ccccn1	0.5
NCc1c(Cl)cc(C(F)(F)F)cc1Cl	-1.14
S=C(Nc1ccc(N2CCOCC2)nc1)Nc1cc(Cl)ccc1Cl	0.43
Cc1ccc(S(=O)(=O)Nc2ccc3c(c2)Cc2cc(Br)ccc2-3)cc1	3.35*
CC1C(c2ccccc2)OCCN1C(=O)CCC(=O)N1CCOC(c2ccccc2)C1C (centres undefined)	5.63*
Cc1nn(S(=O)(=O)c2cc(C(F)(F)F)cc(C(F)(F)F)c2)cc1-c1ccccc1	0.02
O=[N+]([O-])c1cc(C2SCCS2)ccc1OCc1ccc(F)cc1	-0.84
Cc1cccn(Cc2c(F)cccc2Cl)c1=O	0.52
CN(C)/C=C(\C#N)c1nnc(-c2ccccn2)n1C	-0.35
Cc1cc(C)nc(SCC(=O)N2c3ccccc3CCc3ccccc32)n1	1.65
O=C(CCSc1nc(-c2ccco2)cc(C(F)(F)F)n1)N1CCCc2ccccc21	2.36
O=C1c2ccccc2C(=O)N1CN1CCSCC1	0.66
SMILES	Dicer processing
CC(=O)OCCNc1cc(Cl)c2noc3c2c1C(=O)c1ccccc1-3	3.24*
CCN1C(=O)C2(/C(=C(/O)c3ccc(OC)cc3)C(=O)C(=O)N2CCCN(C)C)c2ccccc21 (centres undefined)	3.26*
CCc1ccc(-c2ncnn2-c2ccc(Cl)cc2)cc1	3.24*
Cc1onc(-c2c(Cl)cccc2Cl)c1C(=O)Oc1ccc2c(C(F)(F)F)cc(=O)oc2c1	-0.74
CCOC(=O)CN1C(=O)C(=O)c2ccccc21	4.6*
CCOC(=O)n1c(=S)oc2ccccc21	1.62
Cc1ccc(-c2nnc(-c3cccs3)o2)cc1	2.91
Cc1cccc(NS(=O)(=O)N(C)C)c1	1.25
CCN(CCS(=O)(=O)c1ccccc1)S(=O)(=O)c1ccc(C)cc1	4.45*
NC(=O)C1c2ccccc2Oc2ccccc21	-0.49

Bioassay records from PubChem.
